Measurements as given in PubChem BioAssay AID1508622 (National Center for Advancing Translational Sciences (NCATS), 2021).
More than one record can exist for a structure, and the calls need not agree. The source made the active and inactive calls. Entries that show only a call come without a potency. Calls come from the whole dose curve; as a rule, active = well fitted activation curve with a large enough effect; inconclusive = small, poorly fitted or top-dose-only effect; inactive = no such curve, though single readings can be large or run the other way.

Experiment: Confirmatory qHTS for Identification of Small Molecule Activators of Huntingtin-Antisense Promoter Activity
Settings: HEK293 HTT-AS promoter firefly luciferase reporter, 24 h; series mostly up to 57.5 µM
In short: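 2,500 luciferase reporter HEK293 cells/well; 24 h culture; cpds up to 57.5 uM final, PTC124 50 uM ctrl; 24 h, 37C; Dual-Glo FLuc reagent, 10 min RT; lum. Norm.: vehicle 0%, zero RLU -100%.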
Potency is the fitted concentration of half-maximal effect.

| SMILES | Potency |
| --- | --- |
| Cc1ccc(NCc2cccn2-c2nnc(N3CCC(C(=O)NC(C)C)CC3)s2)cc1 | inactive |
| O=C(CN1CCCN(S(=O)(=O)c2ccc(Br)cc2)CC1)Nc1cccc(C(F)(F)F)c1 | inactive |
| O=C(c1cccs1)N(Cc1cccnc1)c1nc2c(F)cc(F)cc2s1 | inactive |
| COc1ccc(CNC(=O)c2ccc3c(c2)CCN3S(=O)(=O)c2ccc(C)cc2)cc1 | inactive |
| Cc1ccc(-c2onc(C)c2C)cc1S(=O)(=O)N1CCC(C)CC1 | inactive |
| Cc1ccc(C)c(N2CCN(S(=O)(=O)c3ccc(C(=O)N(C)C)s3)CC2)c1 | inactive |
| COc1ccc(C2(CNC(=O)C(=O)Nc3cccc(C(F)(F)F)c3)CCCC2)cc1OC | inactive |
| Cc1ccc(Cn2cc(/C=C(/C#N)C(=O)Nc3cccc(Cl)c3)c3ccccc32)cc1 | inactive |
| Cc1cccc(Cn2c(SCc3ccc(C(=O)N4CCC(C)CC4)cc3)nc3ccncc32)c1 | inactive |
| CCS(=O)(=O)N1CC(CC#N)(n2cc(-c3ncnc4[nH]ccc34)cn2)C1 | 30.1 µM (active) |
| CCn1c(=O)sc2cc(NS(=O)(=O)c3ccc(F)c(C)c3)ccc21 | inactive |
| CCOC(=O)c1cc2c(=O)n3ccccc3nc2n(Cc2ccco2)c1=NC(=O)c1cc(C)cc(C)c1 | inactive |
| CC(C)C(=O)N1c2ncnn2C2(CCCCC2)[C@@H]2CCCC[C@@H]21 | inactive |
| Cc1ccccc1NC(=O)c1sc2nc3c(cc2c1N)CN(Cc1ccccc1)CC3 | inactive |
| COc1ccc(NC(=O)c2cc(S(=O)(=O)NCCC3=CCCCC3)ccc2F)cc1 | inactive |
| O=C(c1ccc2c(c1)CCN2S(=O)(=O)c1ccc(Cl)cc1)N1CCN(c2ccc(F)cc2)CC1 | inactive |
| O=C(Nc1ccc(F)c(Cl)c1)C1CCN(S(=O)(=O)c2ccc3c(c2)CCCN3C(=O)C2CCC2)CC1 | inactive |
| Cc1ccccc1OCC(=O)NCC(c1ccc(Cl)cc1)N1CCOCC1 (centres undefined) | inactive |
| Cc1ccc(-c2nnc(Nc3ccc(F)cc3)c3ccccc23)cc1S(=O)(=O)NC(C)C | inactive |
| COc1cccc(C(=O)N2c3cc(C)ccc3C(C)(c3ccccc3)CC2(C)C)c1 (centres undefined) | inactive |

| SMILES | Potency |
| --- | --- |
| CCCC(=O)Nc1nnc(SCc2cc(=O)c3ccc(C)cc3[nH]2)s1 | inactive |
| O=C(NC1CCCCC1)c1ccc(CSc2nc3cccnc3n2Cc2cccc(F)c2)cc1 | inactive |
| CCCOc1cccc(NC(=O)c2c(-c3ccccc3Cl)noc2C)c1 | inactive |
| CC(=O)Nc1cccc(NC(=O)CSc2nccn2Cc2ccccc2)c1 | inactive |
| O=C(CCCCCCC(=O)Nc1ccccc1)NO | 19 µM (active) and inactive |
| N#CC[C@H](C1CCCC1)n1cc(-c2ncnc3[nH]ccc23)cn1 | inactive |
| CCc1cccc2sc(N3CCN(C(=O)c4cc5ccccc5cc4OC)CC3)nc12 | inactive |
| Cc1ccc(C2=CC(c3ccc(Cl)cc3)n3nc(-c4ccc(C)cc4)nc3N2)cc1 (centres undefined) | inactive |
| COc1cccc(C(=O)NCCSc2c(-c3ccc(F)cc3)[nH]c3ccccc23)c1OC | inactive |
| CCCCC(=O)Nc1cccc(-c2nc3ccccc3s2)c1 | 3.01 µM (active) |
| Cc1ccc(Cl)cc1N1CCN(C(=O)c2cccn2-c2nnc(N3CCCCC3)s2)CC1 | inactive |
| COc1ccc(Cl)cc1Nc1sc(C(=O)c2ccccc2)c(N)c1C(=O)Nc1ccccc1 | inactive |
| CCOC(=O)c1cc2c(=O)n3ccccc3nc2n(CC2CCCO2)c1=NC(=O)c1cc(C)cc(C)c1 (centres undefined) | inactive |
| CCCCc1nc2cc(C=CC(=O)NO)ccc2n1CCN(CC)CC | 8.49 µM (active) |
| CCOc1ccc(NCc2cccn2-c2nnc(N3CCC(C(=O)NCCc4ccc(OC)c(OC)c4)CC3)s2)cc1 | inactive |
| COc1cc(CN(C(=O)COc2ccc(C)cc2)c2ccccn2)cc(OC)c1OC | inactive |
| COc1ccccc1N1CCN(C(CNC(=O)C(=O)NCCc2ccccc2)c2cccnc2)CC1 (centres undefined) | inactive |
| CCN1C(=O)c2ccccc2Sc2ccc(NC(=O)Nc3ccc(Br)c(C)c3)cc21 | inactive |
| O=C(c1ccc(CS(=O)c2ccccc2Cl)o1)N1CCN(c2cccc(C(F)(F)F)c2)CC1 (centres undefined) | inactive |
